# Data from the supplement of paper PMC11732987, “Enantioselective OTUD7B fragment discovery through chemoproteomics screening and high-throughput optimisation” (Communications Chemistry, 2025).
# Unmarked numbers belong to inactive results.
# How the values were obtained:
# Experiment in all cases: log2 ratio of Biotin-Ahx-Ub-VS probe labelling (fragment/DMSO); higher = less target engagement (more negative = stronger competition), active = hit call of the paper (q ≤ 0.05, log2 ratio ≤ -1)
# Details in all cases: compound concentration: 200 uM; treatment time: 3 h
# ALG13 = target: T1, ALG13 (UniProt Q9NP73)
# T1 sequence (whole entry): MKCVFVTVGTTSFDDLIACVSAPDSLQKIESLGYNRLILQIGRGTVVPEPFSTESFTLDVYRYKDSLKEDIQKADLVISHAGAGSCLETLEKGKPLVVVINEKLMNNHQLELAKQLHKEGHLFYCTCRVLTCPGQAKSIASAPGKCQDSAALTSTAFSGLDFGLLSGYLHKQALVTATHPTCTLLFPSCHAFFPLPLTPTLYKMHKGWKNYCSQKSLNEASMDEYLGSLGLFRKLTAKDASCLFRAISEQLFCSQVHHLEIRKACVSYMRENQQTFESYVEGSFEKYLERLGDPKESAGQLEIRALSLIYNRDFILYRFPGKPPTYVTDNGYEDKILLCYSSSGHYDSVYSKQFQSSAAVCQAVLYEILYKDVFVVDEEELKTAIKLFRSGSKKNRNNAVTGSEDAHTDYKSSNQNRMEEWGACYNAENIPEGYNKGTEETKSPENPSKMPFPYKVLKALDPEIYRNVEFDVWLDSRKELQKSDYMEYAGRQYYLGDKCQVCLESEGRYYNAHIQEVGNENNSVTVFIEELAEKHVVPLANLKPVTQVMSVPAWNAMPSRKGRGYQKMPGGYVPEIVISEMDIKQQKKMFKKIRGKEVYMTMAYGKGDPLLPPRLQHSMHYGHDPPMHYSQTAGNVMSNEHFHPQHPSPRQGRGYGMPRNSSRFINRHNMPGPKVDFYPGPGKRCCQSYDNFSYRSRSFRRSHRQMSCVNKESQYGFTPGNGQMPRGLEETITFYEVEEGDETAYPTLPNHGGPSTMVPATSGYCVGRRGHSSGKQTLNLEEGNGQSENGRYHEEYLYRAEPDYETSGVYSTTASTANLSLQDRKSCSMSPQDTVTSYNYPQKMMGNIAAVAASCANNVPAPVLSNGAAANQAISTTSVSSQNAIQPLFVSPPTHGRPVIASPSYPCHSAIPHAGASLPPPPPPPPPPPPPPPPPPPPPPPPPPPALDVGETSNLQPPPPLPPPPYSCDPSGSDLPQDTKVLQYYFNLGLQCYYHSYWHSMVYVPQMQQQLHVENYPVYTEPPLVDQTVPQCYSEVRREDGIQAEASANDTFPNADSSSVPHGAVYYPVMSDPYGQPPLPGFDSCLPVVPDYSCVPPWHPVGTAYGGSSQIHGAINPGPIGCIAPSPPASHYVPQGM
# Outline: (§1)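 Fragment (200 µM) or vehicle was incubated for 3 h with triplicate HEK293T lysate samples of 495 µg, which were then treated with Biotin-Ahx-Ub-VS at 0.5 µM final for 1 h. Labelled DUBs were enriched on NeutrAvidin, digested with LysC and trypsin, and analysed by diaPASEF LC-MS/MS. Values are average log2 fragment/vehicle ratios from an unpaired t-test on global-median-normalised Spectronaut label-free quantities, using proteins with ≥2 unique peptides.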
# ATXN3 = ATXN3 (UniProt P54252)
# Outline: as §1
# BAP1 = target: T2, BAP1 (UniProt Q92560)
# T2 sequence (whole entry): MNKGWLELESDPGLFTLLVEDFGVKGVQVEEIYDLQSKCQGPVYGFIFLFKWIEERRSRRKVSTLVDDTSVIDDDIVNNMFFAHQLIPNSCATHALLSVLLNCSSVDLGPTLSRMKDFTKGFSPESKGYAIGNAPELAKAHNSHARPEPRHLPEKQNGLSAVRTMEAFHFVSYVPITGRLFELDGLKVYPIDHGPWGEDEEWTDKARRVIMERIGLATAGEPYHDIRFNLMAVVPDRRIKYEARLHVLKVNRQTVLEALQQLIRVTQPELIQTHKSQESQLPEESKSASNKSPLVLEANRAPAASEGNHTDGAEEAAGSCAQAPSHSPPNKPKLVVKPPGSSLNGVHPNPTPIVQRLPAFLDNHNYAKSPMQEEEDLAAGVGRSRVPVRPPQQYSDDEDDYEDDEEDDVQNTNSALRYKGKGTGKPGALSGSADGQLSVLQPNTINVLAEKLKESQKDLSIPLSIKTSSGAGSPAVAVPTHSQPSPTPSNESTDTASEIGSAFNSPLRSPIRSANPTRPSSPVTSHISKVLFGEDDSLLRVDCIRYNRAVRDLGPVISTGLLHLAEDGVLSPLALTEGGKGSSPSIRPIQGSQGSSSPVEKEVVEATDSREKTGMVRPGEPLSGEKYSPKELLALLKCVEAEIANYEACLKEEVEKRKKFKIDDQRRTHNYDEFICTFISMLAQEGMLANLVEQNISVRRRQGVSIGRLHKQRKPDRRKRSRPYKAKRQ
# Outline: as §1
# EIF3F = EIF3F (UniProt O00303)
# Outline: as §1
# EIF3H = EIF3H (UniProt O15372)
# Outline: as §1
# FAM105A = target: T3, FAM105A (UniProt Q9NUU6)
# T3 sequence (whole entry): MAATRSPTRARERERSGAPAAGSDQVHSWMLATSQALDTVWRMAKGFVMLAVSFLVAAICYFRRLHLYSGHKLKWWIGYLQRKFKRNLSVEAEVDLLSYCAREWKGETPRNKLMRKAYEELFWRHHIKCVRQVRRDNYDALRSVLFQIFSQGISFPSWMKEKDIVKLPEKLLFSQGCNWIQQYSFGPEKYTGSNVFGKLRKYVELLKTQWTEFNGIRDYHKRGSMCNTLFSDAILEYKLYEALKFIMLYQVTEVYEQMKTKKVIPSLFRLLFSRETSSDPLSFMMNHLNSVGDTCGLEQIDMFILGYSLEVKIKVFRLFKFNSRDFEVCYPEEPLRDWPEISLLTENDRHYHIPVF
# Outline: as §1
# OTUB1 = OTUB1 (UniProt Q96FW1)
# Outline: as §1
# OTUD4 = target: T4, OTUD4 (UniProt Q01804)
# T4 sequence (whole entry): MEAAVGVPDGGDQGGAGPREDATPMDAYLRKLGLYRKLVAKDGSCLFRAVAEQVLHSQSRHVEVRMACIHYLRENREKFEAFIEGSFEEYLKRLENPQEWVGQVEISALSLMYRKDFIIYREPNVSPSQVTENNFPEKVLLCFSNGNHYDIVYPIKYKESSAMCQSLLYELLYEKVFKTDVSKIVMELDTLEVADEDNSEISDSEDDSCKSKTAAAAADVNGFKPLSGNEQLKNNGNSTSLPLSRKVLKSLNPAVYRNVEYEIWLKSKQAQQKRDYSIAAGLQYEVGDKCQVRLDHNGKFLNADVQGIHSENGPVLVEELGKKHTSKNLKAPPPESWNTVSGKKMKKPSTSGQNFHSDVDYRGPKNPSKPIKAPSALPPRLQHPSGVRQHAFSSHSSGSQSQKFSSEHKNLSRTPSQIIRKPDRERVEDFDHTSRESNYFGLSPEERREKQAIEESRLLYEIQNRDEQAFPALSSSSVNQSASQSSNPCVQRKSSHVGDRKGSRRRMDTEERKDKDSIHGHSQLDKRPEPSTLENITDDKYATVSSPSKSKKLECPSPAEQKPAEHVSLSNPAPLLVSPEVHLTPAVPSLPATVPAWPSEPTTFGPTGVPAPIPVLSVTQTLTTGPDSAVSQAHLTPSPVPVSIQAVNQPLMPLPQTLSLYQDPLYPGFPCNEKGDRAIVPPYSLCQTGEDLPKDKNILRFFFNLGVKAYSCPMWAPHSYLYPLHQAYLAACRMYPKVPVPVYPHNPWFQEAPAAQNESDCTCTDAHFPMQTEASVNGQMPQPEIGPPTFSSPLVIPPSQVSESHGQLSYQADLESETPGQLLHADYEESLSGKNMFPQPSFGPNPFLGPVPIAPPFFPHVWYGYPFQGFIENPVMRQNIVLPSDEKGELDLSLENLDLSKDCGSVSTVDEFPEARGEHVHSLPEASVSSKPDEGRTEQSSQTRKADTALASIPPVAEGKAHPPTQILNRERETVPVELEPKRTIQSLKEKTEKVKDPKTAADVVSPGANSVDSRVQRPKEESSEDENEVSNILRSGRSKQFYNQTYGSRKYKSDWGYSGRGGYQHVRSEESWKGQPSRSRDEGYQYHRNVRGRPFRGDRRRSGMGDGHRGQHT
# Outline: as §1
# OTUD5 = target: T5, OTUD5 (UniProt Q96G74)
# T5 sequence (whole entry): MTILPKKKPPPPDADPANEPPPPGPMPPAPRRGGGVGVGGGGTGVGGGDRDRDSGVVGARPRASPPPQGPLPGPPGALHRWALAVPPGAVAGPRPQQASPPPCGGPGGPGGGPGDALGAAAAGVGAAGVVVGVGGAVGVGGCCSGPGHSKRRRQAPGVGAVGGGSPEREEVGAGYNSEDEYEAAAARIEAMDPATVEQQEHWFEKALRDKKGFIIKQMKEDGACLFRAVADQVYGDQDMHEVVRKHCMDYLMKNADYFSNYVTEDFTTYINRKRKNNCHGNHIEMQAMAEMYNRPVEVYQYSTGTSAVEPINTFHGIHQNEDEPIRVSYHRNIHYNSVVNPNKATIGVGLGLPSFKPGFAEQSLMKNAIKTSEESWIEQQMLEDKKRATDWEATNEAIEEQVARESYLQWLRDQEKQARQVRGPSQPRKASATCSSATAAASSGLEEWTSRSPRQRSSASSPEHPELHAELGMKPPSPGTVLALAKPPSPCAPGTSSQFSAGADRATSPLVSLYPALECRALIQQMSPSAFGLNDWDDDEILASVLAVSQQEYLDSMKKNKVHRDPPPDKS
# Outline: as §1
# EIF3H, sequence (O15372 whole entry): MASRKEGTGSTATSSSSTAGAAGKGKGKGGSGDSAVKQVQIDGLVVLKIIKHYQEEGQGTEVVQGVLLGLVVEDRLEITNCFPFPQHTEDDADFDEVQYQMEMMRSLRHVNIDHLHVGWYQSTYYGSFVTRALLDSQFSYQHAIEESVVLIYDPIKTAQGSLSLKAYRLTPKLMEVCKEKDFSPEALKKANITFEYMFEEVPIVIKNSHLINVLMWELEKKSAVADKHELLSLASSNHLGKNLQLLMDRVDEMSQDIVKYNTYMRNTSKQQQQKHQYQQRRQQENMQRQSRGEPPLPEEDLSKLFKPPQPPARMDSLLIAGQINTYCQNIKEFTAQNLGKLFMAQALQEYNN
# EIF3F, sequence (O00303 whole entry): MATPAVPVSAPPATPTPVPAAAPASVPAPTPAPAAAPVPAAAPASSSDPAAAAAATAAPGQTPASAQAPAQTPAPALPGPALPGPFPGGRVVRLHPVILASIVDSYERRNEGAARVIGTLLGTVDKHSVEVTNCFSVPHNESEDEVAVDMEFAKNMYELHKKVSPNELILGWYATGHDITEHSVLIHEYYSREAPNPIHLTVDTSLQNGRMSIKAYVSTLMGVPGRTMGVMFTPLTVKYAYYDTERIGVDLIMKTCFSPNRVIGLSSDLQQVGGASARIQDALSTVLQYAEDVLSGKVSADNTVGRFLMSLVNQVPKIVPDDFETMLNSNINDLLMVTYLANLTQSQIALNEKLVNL
# ATXN3, sequence (P54252 whole entry): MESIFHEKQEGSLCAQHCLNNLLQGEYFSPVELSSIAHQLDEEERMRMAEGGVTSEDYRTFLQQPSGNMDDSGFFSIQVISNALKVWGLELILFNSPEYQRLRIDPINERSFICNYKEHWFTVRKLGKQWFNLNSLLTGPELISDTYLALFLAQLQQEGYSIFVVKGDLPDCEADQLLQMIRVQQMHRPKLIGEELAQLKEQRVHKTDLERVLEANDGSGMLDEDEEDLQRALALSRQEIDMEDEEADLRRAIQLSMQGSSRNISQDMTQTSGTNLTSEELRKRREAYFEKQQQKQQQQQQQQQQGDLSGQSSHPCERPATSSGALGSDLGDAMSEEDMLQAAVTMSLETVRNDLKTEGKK
# OTUB1, sequence (Q96FW1 whole entry): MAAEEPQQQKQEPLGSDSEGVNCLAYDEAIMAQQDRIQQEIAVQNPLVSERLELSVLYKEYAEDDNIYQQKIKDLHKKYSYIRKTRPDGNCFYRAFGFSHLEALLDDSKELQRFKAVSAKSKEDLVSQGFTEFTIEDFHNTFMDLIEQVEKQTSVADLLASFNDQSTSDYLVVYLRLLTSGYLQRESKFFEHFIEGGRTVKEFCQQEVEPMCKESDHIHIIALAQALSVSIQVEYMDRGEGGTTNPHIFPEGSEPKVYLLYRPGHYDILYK
smiles,measurement,setting,value
COc1ccc(C2CCCN2C(=O)CCl)c(OC)c1 (centres undefined),log2 ratio of Biotin-Ahx-Ub-VS probe labelling,ALG13,-0.266
same,log2 ratio of Biotin-Ahx-Ub-VS probe labelling,ATXN3,-0.54
same,log2 ratio of Biotin-Ahx-Ub-VS probe labelling,BAP1,-3.55 (active)
same,log2 ratio of Biotin-Ahx-Ub-VS probe labelling,EIF3F,-0.23
same,log2 ratio of Biotin-Ahx-Ub-VS probe labelling,EIF3H,-0.25
same,log2 ratio of Biotin-Ahx-Ub-VS probe labelling,FAM105A,0.0093
same,log2 ratio of Biotin-Ahx-Ub-VS probe labelling,OTUB1,0.0641
same,log2 ratio of Biotin-Ahx-Ub-VS probe labelling,OTUD4,0.0731
same,log2 ratio of Biotin-Ahx-Ub-VS probe labelling,OTUD5,-0.185
